Inconclusive results are not listed. The source made the active and inactive calls. How the source made its calls, unless noted: active means hit-call score of the fitted dose curve at least 0.9, where 1 is the maximum; inconclusive means response in the unintended direction; inactive means score below 0.9.

Read-out in test [1]: xenobiotic metabolism (CYP1A1), CYP1A1 (gene 1543)
Put plainly: CLD_CYP1A1_6hr: CellzDirect (CLD) Gene Expression Assay for xenobiotic metabolism (CYP1A1) at 6 hours (AID 2283661).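 On AC50: potency for transcript induction above DMSO vehicle baseline.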 The procedure, abridged:
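Primary human hepatocytes from two donors, compound versus 0.2% DMSO vehicle. CYP1A1 mRNA measured 6 h after dosing by quantitative nuclease protection assay with chemiluminescent read-out; induction fitted relative to DMSO, cytotoxicity flagged by microscopy.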

Test [2] relates to Thyroperoxidase (TPO), gene 54314. Put plainly: CCTE_Simmons_AUR_rTPO: CCTE's Amplex UltraRed Assay for Thyroperoxidase (TPO) Inhibition, Simmons Lab (AID 2283662).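 Further: potency for loss of signal meaning inhibition of peroxidase activity.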 The procedure, abridged:
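Rat thyroid microsomal TPO + 25 uM AUR in 200 mM K phosphate; cpd 5 nM–87.5 uM [final], 8 conc, 0.5% DMSO; 300 uM H2O2 starts rxn; 37C dark 30 min; endpoint FI 544/590 nm; n=3.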

Read-out in test [3]: xenobiotic metabolism (CYP1A2), CYP1A2 (gene 1544)
Put plainly: CLD_CYP1A2_6hr: CellzDirect (CLD) Gene Expression Assay for xenobiotic metabolism (CYP1A2) at 6 hours (AID 2283663).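 On AC50: potency is for induction meaning a rise in mRNA above DMSO.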 An outline of the steps:
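Primary human hepatocytes from two donor preparations, dosed daily with multiple concentrations in 0.2% DMSO and harvested at 6 h. CYP1A2 mRNA induction measured by chemiluminescent qNPA, gain of signal fitted against DMSO; cytotoxicity flagged morphologically.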

Test [4] is described as follows: CCTE_Simmons_CellTiterGLO_HEK293T: Viability Assessment in CCTE's Assays for Thyroperoxidase (TPO) Inhibition, Simmons Lab (AID 2283665).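 On AC50: cells exposed to compound for 24 h before readout; actives reduce ATP signal below DMSO vehicle meaning cytotoxicity.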 An outline of the steps:
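HEK293T cells in DMEM with 1% FBS were dosed with 8 concentrations (5 nM–87.5 uM final, 0.5% DMSO) for 24 hr at 37C; ATP content was read by CellTiter-Glo luminescence, loss-of-signal versus DMSO, three biological replicates.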

A short description of test [5]: Tanguay_ZF_120hpf_TR_legacy: (Legacy) Oregon State University Tanguay Lab 120 Hour Post-fertilization zebrafish Assay for Touch Response (AID 2283667). An outline of the steps: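 Tropical 5D wild-type zebrafish embryos statically exposed to 120 hpf at 28°C, sealed and dark-covered, 0.64% DMSO final; touch response scored as present/absent by brightfield microscopy at 120 hpf. Trimethyltin chloride 5 uM positive control; dead embryos not scored.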

Read-out in test [6]: organic anion transporter (SLCO1B1), SLCO1B1 (gene 10599)
Put plainly: CLD_SLCO1B1_6hr: CellzDirect (CLD) Gene Expression Assay for organic anion transporter (SLCO1B1) at 6 hours (AID 2283668).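 Further: active means mRNA induction above DMSO baseline.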 The procedure, abridged: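 Primary human hepatocytes dosed daily with test chemicals (multiple concentrations) in 0.2% DMSO vehicle; harvested at 6 h. SLCO1B1 mRNA quantified by qNPA chemiluminescence, fitted as gain-of-signal versus DMSO; cytotoxicity from phase-contrast morphology flagged alongside.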

Test [7] is described as follows: CLD_ACTIN_24hr: CellzDirect (CLD) Gene Expression Assay for Baseline Control (Actin) at 24 hours (AID 2283670). An outline of the steps: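 Primary human hepatocytes dosed over multiple concentrations with 0.2% DMSO vehicle; actin mRNA measured at 24 h by qNPA chemiluminescence. Background control endpoint, fitted as gain of signal versus DMSO.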
Read-out in test [8]: Cytochrome P450 (CYP24A1_1), CYP24A1 (gene 1591)
Put plainly: LTEA_HepaRG_CYP24A1_1: Life Technologies and Expression Analysis (LTEA) Assay for Cytochrome P450 (CYP24A1_1) using HepaRG (AID 2283671; active means hit-call score of the fitted dose curve at least 0.9, where 1 is the maximum; inactive means score below 0.9). The note with it: mRNA level, 48 h; actives raise or lower the signal. The procedure, abridged: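 Differentiated human HepaRG cells in serum-free induction medium, exposed 48 h in duplicate to eight half-log concentrations from 100 uM top, 0.5% DMSO. Transcript measured by TaqMan qRT-PCR, normalised to ACTB, GAPDH, POLR2A; bidirectional fitting versus DMSO.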

Read-out in test [9]: glucuronosyltransferase (UGT1A1), UGT1A1 (gene 54658)
Put plainly: CLD_UGT1A1_6hr: CellzDirect (CLD) Gene Expression Assay for glucuronosyltransferase (UGT1A1) at 6 hours (AID 2283672). The procedure, abridged: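 Primary human hepatocytes from two donor preparations, dosed with fresh solutions in 0.2% DMSO, harvested at 6 h. UGT1A1 mRNA measured by qNPA chemiluminescence; induction fitted upward versus DMSO.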

Test [10] is described as follows: CCTE_Padilla_ZF_144hpf_TERATOSCORE: (Legacy) CCTE's 144 Hour Post-fertilization zebrafish Assay Teratoscore, Padilla Lab (AID 2283679; active means hit-call score of the fitted dose curve at least 0.9, where 1 is the maximum; inactive means score below 0.9;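 on AC50: zebrafish embryos with chorions exposed by immersion from 6-8 hpf to 5 dpf with daily renewal; teratogenicity score from eye scoring of death hatching and malformations at 144 hpf; higher score means more developmental defects relative to DMSO baseline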). The procedure, abridged: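 Larvae scored by eye at 144 hpf for death, hatching and malformations after a day in clean Hanks'. Before that, daily-renewed exposure at 80 uM (0.4% DMSO, 26C) from roughly 6-8 hpf through 5 dpf, 4 embryos per chemical.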

Read-out in test [11]: xenobiotic metabolism (CYP1A2), CYP1A2 (gene 1544)
Put plainly: CLD_CYP1A2_24hr: CellzDirect (CLD) Gene Expression Assay for xenobiotic metabolism (CYP1A2) at 24 hours (AID 2283683). The procedure, abridged:
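Primary human hepatocytes from two donor preparations dosed daily with multiple concentrations of chemical, 0.2% DMSO vehicle. CYP1A2 mRNA at 24 h quantified by qNPA chemiluminescence; gain of signal analyzed relative to DMSO. Cytotoxicity flagged by phase-contrast morphology.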

Read-out in test [12]: ABC Transporter (ABCB1), ABCB1 (gene 5243)
Put plainly: CLD_ABCB1_24hr: CellzDirect (CLD) Gene Expression Assay for ABC Transporter (ABCB1) at 24 hours (AID 2283684). An outline of the steps: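 Primary human hepatocytes, two donor preparations, dosed daily with fresh solutions; vehicle 0.2% DMSO; harvested at 24 h. ABCB1 mRNA measured by quantitative nuclease protection assay (chemiluminescence); morphology-based cytotoxicity annotated.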

Read-out in test [13]: Cytochrome P450 2C9 (Homo sapiens) (UniProt P11712)
Put plainly: CLD_CYP2C9_24hr: CellzDirect (CLD) Gene Expression Assay for xenobiotic metabolism (CYP2C9) at 24 hours (AID 2283688). An outline of the steps: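 Primary human hepatocytes from two donor preparations, dosed daily for two days at multiple concentrations; vehicle 0.2% DMSO. CYP2C9 mRNA induction at 24 h measured by qNPA chemiluminescence relative to DMSO; cytotoxicity annotated from morphology.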

Read-out in test [14]: alkyl and aryl transferase (GSTA2), GSTA2 (gene 2939)
Put plainly: CLD_GSTA2_24hr: CellzDirect (CLD) Gene Expression Assay for alkyl and aryl transferase (GSTA2) at 24 hours (AID 2283693). An outline of the steps: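 Primary human hepatocytes (two donor preparations) dosed daily for two days with chemicals at multiple concentrations (vehicle 0.2% DMSO); GSTA2 mRNA at 24 h measured by qNPA chemiluminescence, gain-of-signal versus DMSO.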

Test [15] can be described thus: CLD_ACTIN_6hr: CellzDirect (CLD) Gene Expression Assay for Baseline Control (Actin) at 6 hours (AID 2283676).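 Further: active means increased actin mRNA relative to DMSO vehicle.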 An outline of the steps: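 Primary human hepatocytes dosed with fresh chemical solutions (vehicle 0.2% DMSO), harvested at 6 h. Actin mRNA quantified by quantitative nuclease protection assay with chemiluminescent read-out, as background control relative to DMSO.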

Read-out in test [16]: Cytochrome P450 3A4 (Homo sapiens) (UniProt P08684)
Put plainly: CLD_CYP3A4_24hr: CellzDirect (CLD) Gene Expression Assay for xenobiotic metabolism (CYP3A4) at 24 hours (AID 2283689). The procedure, abridged:
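Primary human hepatocytes from two donors dosed daily with fresh compound for two days, 0.2% DMSO vehicle. CYP3A4 mRNA at 24 hr by qNPA chemiluminescence; gain-of-signal fit versus DMSO, cytotoxicity flagged by morphology.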

Read-out in test [17]: Cytochrome P450 2B6 (Homo sapiens) (UniProt P20813)
Put plainly: CLD_CYP2B6_6hr: CellzDirect (CLD) Gene Expression Assay for xenobiotic metabolism (CYP2B6) at 6 hours (AID 2283677).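 Further: actives raise CYP2B6 transcript above DMSO baseline so AC50 marks an inducer.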 An outline of the steps: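 Primary human hepatocytes dosed with chemicals at multiple concentrations, vehicle 0.2% DMSO; CYP2B6 mRNA induction measured 6 h after dosing by quantitative nuclease protection assay with chemiluminescence, gain of signal fitted relative to DMSO.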

Read-out in test [18]: Cytochrome P450 2B6 (Homo sapiens) (UniProt P20813)
Put plainly: CLD_CYP2B6_24hr: CellzDirect (CLD) Gene Expression Assay for xenobiotic metabolism (CYP2B6) at 24 hours (AID 2283686). The procedure, abridged:
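Primary human hepatocytes dosed daily for two days with fresh solutions, harvested at 24 hours; mRNA induction quantified by qNPA chemiluminescence, gain of signal vs 0.2% DMSO vehicle. Cytotoxicity annotated from phase-contrast morphology.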

Read-out in test [19]: HMG-CoA synthase (HMGCS2), HMGCS2 (gene 3158)
Put plainly: CLD_HMGCS2_24hr: CellzDirect (CLD) Gene Expression Assay for HMG-CoA synthase (HMGCS2) at 24 hours (AID 2283691). The procedure, abridged: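 Primary human hepatocytes from two donor preparations, dosed daily with fresh solutions; vehicle 0.2% DMSO, 24 h harvest. HMGCS2 mRNA quantified by qNPA with S1 nuclease digestion and chemiluminescence; gain fitted versus DMSO, cytotoxicity annotated by morphology.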

Sequence of Cytochrome P450 3A4 (Homo sapiens) (P08684 whole entry, looked up): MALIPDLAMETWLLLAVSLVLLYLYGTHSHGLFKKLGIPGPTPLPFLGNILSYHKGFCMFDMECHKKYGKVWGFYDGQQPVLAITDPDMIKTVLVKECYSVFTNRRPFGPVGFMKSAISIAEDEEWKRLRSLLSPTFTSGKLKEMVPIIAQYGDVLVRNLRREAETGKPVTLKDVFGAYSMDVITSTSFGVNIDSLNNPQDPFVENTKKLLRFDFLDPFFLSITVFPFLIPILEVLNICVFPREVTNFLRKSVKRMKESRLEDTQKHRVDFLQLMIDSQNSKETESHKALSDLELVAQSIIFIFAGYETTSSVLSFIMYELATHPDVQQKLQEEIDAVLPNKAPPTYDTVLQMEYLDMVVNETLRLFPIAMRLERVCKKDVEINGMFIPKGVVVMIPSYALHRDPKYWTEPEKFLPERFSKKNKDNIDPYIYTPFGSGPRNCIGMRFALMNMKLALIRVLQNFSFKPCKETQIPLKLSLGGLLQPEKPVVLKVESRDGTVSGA

Turning to `CN1CSC(=S)N(C)C1`, the compound was called inactive in [1], in [3], in [4], in test [5], in [6] and in test [7]. The outcome in [8], in test [9], in [11], in test [12], in test [13] and in test [14] was inactive. For the same compound, the results for the AC50 in [2] and in [10] were 6520 nM (active) and 196 nM (active), respectively.
On to `CC1(c2ccc(Oc3ccccc3)cc2)OC(=O)N(Nc2ccccc2)C1=O` (configuration not stated), for which the outcome in [1], in [5], in test [6], in [7], in test [15] and in test [11] was inactive. The compound was called inactive in [16] and in [14]. Also, the AC50 in test [2] was 2450 nM (active); in test [4] it was 20200 nM (active); in test [10], 172 nM (active).
As for `COP(=O)(OC)OC=C(Cl)Cl`, the concentration at half-maximal activity (AC50) is 1900 nM (active) in test [1], 21000 nM (active) in test [2], 1890 nM (active) in test [17] and 53800 nM (active) in test [10]. The compound was called inactive in [3], in test [4], in [5], in test [7], in test [9] and in [15]. The outcome in test [11], in [12], in test [18], in test [19] and in [14] was inactive.
With `COc1nn(CSP(=S)(OC)OC)c(=O)s1`, the AC50 was 1250 nM (active) in test [1]; 3700 nM (active) in test [2]; 2890 nM (active) in [3]; 18200 nM (active) in test [10]; 3120 nM (active) in test [11]; 1970 nM (active) in test [18]. In addition, the compound was called inactive in test [4], in test [5], in test [6], in [9], in test [12] and in test [13].
`Cc1[nH]c(=O)n(C(C)(C)C)c(=O)c1Cl`: the concentration at half-maximal activity (AC50) is 20000 nM (active) in test [1], 7.93 nM (active) in test [5] and 20000 nM (active) in test [11]. The outcome in [3], in [7], in test [8], in [9], in test [10] and in test [12] was inactive. Further, the call in test [18], in test [13] and in test [16] was inactive.
In the case of `CNC(=O)CSP(=S)(OC)OC`, the half-maximal activity concentration (AC50) is 275 nM (active) in test [1], 7200 nM (active) in test [2] and 327 nM (active) in test [3]. Besides, the call in [4], in test [5], in test [6], in test [7], in [9] and in test [15] was inactive. Besides, the compound was classed as inactive in test [10], in [11], in test [12], in test [18], in test [19] and in test [14].
Take `CCOCN(C(=O)CCl)c1c(C)cccc1CC`: the call in test [1], in test [3], in [5], in test [6], in [9] and in test [15] was inactive. In addition, the compound was called inactive in test [12], in [13] and in test [14]. Moreover, the concentration at half-maximal activity (AC50) in test [10] is 15500 nM (active); in test [11], 333 nM (active); in [18] it was 2050 nM (active); in test [16], 3000 nM (active).

(Values after PubChem BioAssay (EPA / NIEHS).)
